In PubChem BioAssay:

Experiment: splicing luciferase reporter signal modulators, primary screen, spliceosome inhibition project, cell-based, HEK293, splice +/- reporter (AID 1101);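 also: HEK293 cells carrying a splicing-competent luciferase reporter gene; test concentration not given here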
Settings: luminescence, 24 h, higher = more signal, called active from +8 up or from −8 down

z-score, inactive:
CN(C)C(=O)[C@@]1(Cc2ccccc2CN=[N+]=[N-])N=C(c2ccc(OCCCO)cc2)O[C@H]1c1ccccc1 0.249
COc1cc2c(cc1OC)CN(C(=O)[C@H]1[C@@H]3C(=O)O[C@@H](c4ccccc4)[C@@H](c4ccccc4)N3[C@@H](c3ccc(O)cc3)[C@]13C(=O)Nc1ccc(C#CC4=CCCCC4)cc13)CC2 -0.58
CN1C(=O)C2C=CC(C(O)c3cc(C(F)(F)F)cc(C(F)(F)F)c3)N(N3CCCCC3)C2C1=O (stereo unspecified) 0.139
COCC(=C=CC[C@H](O)c1ccccc1OCCO)C[C@H](O)c1cc(Cl)cc(Cl)c1O -0.705
CCCN1C(=O)[C@]2(CCS(=O)(=O)c3ccccc3)N=C(c3ccc(OCCCO)cc3)O[C@@H]2c2ccccc21 -0.707
COc1cc2c(cc1OC)CN(C(=O)[C@H]1[C@@H]3C(=O)O[C@@H](c4ccccc4)[C@@H](c4ccccc4)N3[C@@H](c3ccc(O)cc3)[C@]13C(=O)Nc1ccc(C#CCNC(N)=O)cc13)CC2 -0.996
CN(C)CCCNC(=O)[C@@]1(C)c2ccccc2C(=O)N(Cc2cc(F)cc(C(F)(F)F)c2)[C@H]1c1ccc(CO)cc1 -0.249
O=C1C2C=CC(C(O)C3CCCCC3)N(Nc3ccc([N+](=O)[O-])cc3)C2C(=O)N1c1ccccc1 (stereo unspecified) -1.04
O=C1OCCC/C=C\[C@H]2OC34C=CCN(c5ccc6ccccc6c5)C(=O)[C@H]3N(CCCCCCO)C(=O)[C@@H]4C12 (stereo partly specified) -1.39
COCCOC(=O)N1C(=O)[C@@]2(c3cc(C#CCNC(N)=O)ccc31)[C@H](C(=O)NC[C@H](O)c1ccccc1)[C@H]1C(=O)O[C@H](c3ccccc3)[C@H](c3ccccc3)N1[C@@H]2c1ccccc1OCCO -0.0247
CC(C)(C)OC(=O)CC[C@@]12N=C(c3ccc(OCCCO)cc3)O[C@@H]1c1ccccc1N(CCS(=O)(=O)c1ccccc1)C2=O -1.14
COC(=O)[C@@]1(Cc2ccc(F)cc2)[C@H]2c3cc(C(=O)N4CCCC4)n(Cc4cc(C)n(C)n4)c3C[C@H]2CN1C(=O)c1ccccc1 -3.14
COC(=O)c1c(CC[C@@H](CO)NC(=O)N2CCC[C@H]2Cn2cc(-c3ccccn3)nn2)oc(C(C)=O)c1C(=O)OC -1.25
CCOC(=O)[C@H]1CC=C2CC1C(=O)N1CCC[C@@H]1[C@@H]2O[Si](C)(C)C(C)(C)C (stereo partly specified) 0.582
C=CCC(OC(C)=O)[C@@H]1[C@@H](N(Cc2ccc(-c3ccccc3)cc2)C(=O)Cc2ccc(F)cc2)c2cc(OCCCO)ccc2N1C(=O)c1ccc(-c2ccccc2)cc1 (stereo partly specified) -2.23
CCOC(=O)C[C@H]1[C@H](OC(=O)Cc2ccc3c(c2)OCO3)[C@@H](NC(=O)c2ccc(-c3ccccc3)cc2)c2cc(OCCCO)ccc2N1C(=O)c1ccc2ccccc2n1 -2.82
COCCCNC(=O)[C@@]1(Cc2ccccc2)N=C(c2ccc(OCCCO)cc2)O[C@H]1c1ccccc1 0.272
NC(=O)[C@@H]1[C@H]2C(=O)O[C@H](c3ccccc3)[C@H](c3ccccc3)N2[C@H](c2ccc(O)cc2)[C@@]12C(=O)Nc1ccc(C#CC3(O)CCCCCC3)cc12 0.0171
COc1cc2c(cc1O)C(C1CC1)N(Cc1cc3c(cc1Br)OCO3)CC2 (stereo unspecified) -0.39
CCCCCC1=C2CNC(CCC)(C(=O)OC)C=C2C(C)C1=O (stereo unspecified) 2.6
COc1ccc(C(O)C2C=CC3C(=O)NC(=O)C3N2Nc2ccccn2)c2ccccc12 (stereo unspecified) 0.841
COC(=O)C(CC#Cc1ccc2c(c1)[C@]1(C(=O)N2)[C@H](C(=O)O)[C@H]2C(=O)O[C@H](c3ccccc3)[C@H](c3ccccc3)N2[C@@H]1c1ccc(O)cc1)C(=O)OC 0.199
CC1(C)[C@@H]2CC(C(O)C3C=CC4C(=O)N(c5ccccc5)C(=O)C4N3Nc3ccccc3)=C[C@H]1C2 (stereo partly specified) 0.99
COc1ccc([Si](C)(C)[C@H]2[C@H](CCn3cc([C@H](O)c4ccccc4)nn3)O[C@@]3(C(=O)N(Cc4cccc(N5CCOC5=O)c4)c4ccccc43)[C@@H]2C)cc1 0.36
COc1cc2c(cc1O)C=[N+](Cc1cccc(OC(F)(F)F)c1)CC2 -0.663
COC(=O)[C@@]1(Cc2ccc(OC)cc2)[C@H]2c3cc(C(=O)N(C)C)n(CCN4CNCC4=O)c3C[C@H]2CN1C(=O)c1ccccc1 2.02
